Laboratory results taken from PMC4336329 (PLoS ONE, 2015).
Hit rate of the full screen: of about 310,000 compounds, about 14,000 (4.5%) showed an effect of 50% or more. The effect is printed as a negative number. This is one part of a sample in which strong results are shown more often than they occur.

Biological target: human ether-à-go-go-related gene (hERG) potassium channel (human, UniProt Q12809)
Experiment: primary screen, population patch clamp on CHO cells stably expressing hERG; higher = less effect of the substance
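Also: peak tail current of the secondary pulse compared with the same well before compound.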

Sequence of human ether-à-go-go-related gene (hERG) potassium channel (Q12809 whole entry, looked up): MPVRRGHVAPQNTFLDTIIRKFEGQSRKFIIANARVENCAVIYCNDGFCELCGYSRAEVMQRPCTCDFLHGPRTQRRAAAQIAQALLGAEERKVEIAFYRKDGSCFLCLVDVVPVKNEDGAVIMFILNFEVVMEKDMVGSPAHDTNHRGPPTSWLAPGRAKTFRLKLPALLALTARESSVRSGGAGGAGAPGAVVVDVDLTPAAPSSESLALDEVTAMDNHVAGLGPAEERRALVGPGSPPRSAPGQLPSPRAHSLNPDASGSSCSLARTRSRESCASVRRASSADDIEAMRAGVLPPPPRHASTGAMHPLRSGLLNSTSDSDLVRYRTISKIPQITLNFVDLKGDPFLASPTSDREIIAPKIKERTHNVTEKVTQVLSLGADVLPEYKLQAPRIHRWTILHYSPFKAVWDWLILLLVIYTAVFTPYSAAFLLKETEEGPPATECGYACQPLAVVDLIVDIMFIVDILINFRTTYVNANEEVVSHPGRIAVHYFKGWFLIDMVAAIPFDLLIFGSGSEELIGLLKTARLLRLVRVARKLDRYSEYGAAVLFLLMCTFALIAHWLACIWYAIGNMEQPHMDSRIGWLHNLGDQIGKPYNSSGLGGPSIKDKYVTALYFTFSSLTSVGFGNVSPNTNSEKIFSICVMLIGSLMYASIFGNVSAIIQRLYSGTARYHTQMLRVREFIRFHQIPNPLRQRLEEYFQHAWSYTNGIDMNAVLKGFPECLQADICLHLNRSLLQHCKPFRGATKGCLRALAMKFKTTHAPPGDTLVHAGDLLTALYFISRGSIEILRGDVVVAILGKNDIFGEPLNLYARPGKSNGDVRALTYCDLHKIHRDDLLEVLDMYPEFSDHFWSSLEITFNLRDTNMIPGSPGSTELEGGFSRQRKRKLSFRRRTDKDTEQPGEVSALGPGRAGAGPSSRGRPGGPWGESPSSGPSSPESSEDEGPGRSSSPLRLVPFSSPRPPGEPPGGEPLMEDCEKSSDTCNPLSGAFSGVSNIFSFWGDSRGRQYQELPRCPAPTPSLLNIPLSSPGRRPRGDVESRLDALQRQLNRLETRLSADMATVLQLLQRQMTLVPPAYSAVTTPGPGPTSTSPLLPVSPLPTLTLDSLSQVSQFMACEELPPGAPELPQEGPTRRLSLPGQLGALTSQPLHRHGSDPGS

| Compound | hERG current change (%, negative = inhibition) at 10uM |
| --- | --- |
| COc1ccc(N2CCN(C(C)C(=O)N3CC(C)OC(C)C3)CC2)cc1.O=C(O)C(=O)O (stereo not shown) | 18% |
| COc1ccc(S(=O)(=O)N2CCN(CC(=O)Nc3cc(OC)cc(OC)c3)CC2)cc1 | -0.404% |
| COc1ccc(C(=O)c2c3ccccc3[n+]([O-])n2CCC[NH3+])cc1.O=C([O-])C(F)(F)F | -28.9% |
| CC(C(=O)Nc1ccccc1-c1ccccc1)N1CCOCC1 (stereo not shown) | -2% |
| Cc1cc(F)ccc1N1CCC(N2CCN(CCC(C)C)C(CCO)C2)CC1 (stereo not shown) | -63.5% |
| O=C(NCCn1cccn1)c1ccc(OC2CCN(CCc3ccccc3)CC2)cc1 | -41.3% |
| O=C(CNC(=O)c1ccc(Br)o1)NNC(=O)c1ccccc1O | -2.55% |
| Cc1ccc(S(=O)(=O)Cn2nnnc2C(C(C)C)N2CCC(C(N)=O)CC2)cc1 (stereo not shown) | 19% |
| Cc1cc(C)cc(NC(=O)[C@H](NC(=O)[C@@H]2Cc3ccccc3CN2)c2ccccc2)c1 | -0.0454% |
| Nc1ccc(C(=O)N2CCCC2)cc1CS(=O)(=O)c1ccc(Cl)cc1 | -4.18% |
| CCCNC(=O)C(Cc1ccc(OC)cc1)NC(=O)c1ccc(C#N)cc1 (stereo not shown) | -50.7% |
| Cc1ccc(C)c(S(=O)(=O)C(C#N)c2nc3ccccc3nc2N2CC(C)OC(C)C2)c1 (stereo not shown) | 4.01% |
| Br.O=C(CN1C2=NCCCN2c2ccccc21)c1ccc([N+](=O)[O-])cc1 | -75.1% |
| COc1ccc(C(=O)/C=C/NCc2ccc(F)cc2)cc1OC | -65% |
| N#Cc1ccc(NC(=O)CN2CCCC2)cc1Cl | 0.986% |
| C=CCOc1cccc(C2C(C(=O)c3ccc(C)o3)=C(O)C(=O)N2CCCn2ccnc2)c1 (stereo not shown) | 9.13% |
| CSc1nc(NCc2ccco2)c2c3c(sc2n1)CN(C)CC3 | -75% |
| Cc1ccc2c(c1)C1CN(C)CCC1N2C(=O)c1cccc(S(=O)(=O)N(C)C)c1.c1ccccc1 (stereo not shown) | -25% |
| COc1ccccc1C(=O)NC(CCSC)C(=O)N1CCN(C/C=C/c2ccccc2)CC1 (stereo not shown) | -109% |
| Fc1ccccc1-c1nc2c(s1)CCc1onc(-c3ccc(Br)cc3)c1-2 | 11.4% |
| CCCCCSc1cc(OC)c(CCNC)cc1OC.O=C(O)/C=C\C(=O)O | -48.2% |
| CC(=O)N1CCN(c2ccccc2NC(=O)COc2ccccc2C)CC1 | -14% |
| Cc1ccc(NC(=O)N(CCCN2CCOCC2)Cc2cc3cc4c(cc3[nH]c2=O)OCO4)cc1 | -42% |
| Oc1c(Br)cc(/C=N/Nc2nncc3ccccc23)cc1Br | 27.8% |
| O=C(NCCN1CCOCC1)c1cc(-c2ccc(Cl)s2)nc2ccccc12 | -5.22% |
| O=C(NCCc1csc(-c2cccnc2)n1)c1ccccc1Br | -4.05% |
| Cc1ccc2c(c1)CCCN2N=O | 0.938% |
| CC(=O)N(Cc1cc(=O)[nH]c2ccccc12)c1cccc(C)c1 | -8.96% |
